Reference: PubChem BioAssay AID504432 (National Center for Advancing Translational Sciences (NCATS), 2011)
“And” between values parts separate entries of the source, which are not always exact repeats. Equal entries are not always repeated. Records with an inconclusive call do not appear. The source made the active and inactive calls. The call rests on the fitted dose curve; in most records, active means well fitted inhibition curve with a large enough effect; inconclusive means small, poorly fitted or top-dose-only effect, or another doubt; inactive means flat fitted curve, though single readings scatter.

Experiment: Confirmation Concentration-Response Assay for lipid storage modulators: for probe SAR round 2
Details: Drosophila S3 cells, BODIPY lipid droplet fluorescence, 18-24 h; series mostly up to 46.1 µM
Text: NIH Molecular Libraries Probe Production Centers Network [MLPCN] NIH Chemical Genomics Center [NCGC] MLPCN Grant: 1 R03 MH085686-01 Assay Submitter (PI): Beller, Mathias; Max-Planck-Institut fur Biophysikalische Chemie NCGC Assay Overview: Storing lipids as a reservoir for energy or the anabolism of elementary metabolites is a common feature of probably all cells and is conserved from bacteria to humans. The universal cellular lipid storage organelle is the so-called lipid storage droplet (LD). Although ubiquitous, LDs share a simple structure composed of a hydrophobic core that harbors the storage lipids, which is shielded by a droplet-specific phospholipid monolayer to which proteins are attached. The current model of LD biogenesis involves an incorporation of the lipid core into the membrane leaflets of the endoplasmic reticulum (ER) followed by a subsequent budding-like maturation of a LD, which ultimately pinches off. Once released, LD volume can increase by localized lipogenesis or fusion of existing droplets. Storage lipids are re-mobilized enzymatically by lipase activity. Lipase regulation in the adipocyte is heavily studied and involves multiple components including catecholamine signaling, the LD-associated proteins Perilipin and comparative gene identification-58 (CGI-58) and at least two lipases named hormone sensitive lipase (HSL) and adipocyte triglyceride lipase (ATGL). LD regulation outside of the adipocyte is poorly understood and only few components are known. However, there is an urgent need to learn more about ectopic fat depots as mislocalized storage of lipids, for example in the liver or muscle, is an eminent health problem associated with insulin resistance or the metabolic syndrome. We developed a laser-scanning cytometer assay to enable 1,536-well screening and combined the results of the small molecules screen with an RNAi database based on lipid storage.
We dispensed 4 uL of cells at 1.25 x 10^6 cells/mL into LoBase Aurora COC 1,536-well plates (black walled, clear bottom) with a bottle-valve solenoid-based dispenser (Aurora) to obtain 5,000 cells/well. Triacsin C (Sigma-Aldrich T-4540), an inhibitor of long-chain fatty acyl CoA synthetase that blocks synthesis of triglycerides, was used as a positive control for lipid under-storage. A total of 23 nL of compound solution of different concentrations were transferred to the assay plates using a Kalypsys pin tool equipped with a 1,536-pin array containing 10-nL slotted pins (FP1S10, 0.457-mm diameter, 50.8 mm long; V&P Scientific). One microliter of oleic acid (400 uM) was added, and the plate was lidded with stainless steel rubber gasket lined lids containing pinholes. After 18-24 h incubation at 24 degree Celsius and 95% humidity, 4 uL of the dyes BODIPY 493/503 (Molecular Probes) and the Cell Tracker Red CMTPX dye (Molecular Probes) were added to the wells to stain lipid droplets and enumerate cell number, respectively. Fluorescence was detected by excitation of the fluorophores with a 488-nm laser on an Acumen Explorer (TTP Lab Tech). The total intensity in channel 1 (500-530 nm) reflected lipid droplet accumulation. Cells were detected using channel 3 (575- 640 nm) with 5-um width and 100-um depth filters. The ratio of the total intensity in PMT channel 1 over total intensity of channel 3 was also calculated. Percent activity was computed relative to an internal control (100% inhibited lipid droplet deposition due to the presence of 20 uM Triacsin C), which was added to 32 wells/plate.

Potency, active:
O=C(NC1CCCc2c1cnn2-c1ccc(O)cc1)c1ccccn1 (stereo unspecified) 0.7 nM, CC(C)(C)OC(=O)NCCOCCOCCOc1cccc(-n2ncc3c2CCCC3NC(=O)c2ccccn2)c1 (stereo unspecified) 5.6 nM, CCNC(=O)C1CCN(C(=O)C(C)(C)NC(=O)Nc2ccccc2Cl)CC1 14100 nM, CCOC(=O)C1CCN(C(=O)C(C)(C)NC(=O)Nc2ccc3ccccc3c2)CC1 4990 nM, O=C(N[C@H]1CCCc2c1cnn2-c1ccc(F)cc1F)c1ccccn1 22300 nM, O=C(NC1CCCc2c1cnn2-c1ccc(F)cc1F)c1ccccn1 (stereo unspecified) 315 nM and 6.3 nM, CCOC(=O)C1CCN(C(=O)C(C)(C)NC(=O)Nc2ccc(F)c(F)c2)CC1 1990 nM, CCOC(=O)C1CCN(C(=O)C(C)(C)NC(=O)Nc2ccc(Cl)cc2Cl)CC1 445 nM, CCOC(=O)C1CCN(C(=O)C(C)(C)NC(=O)Nc2ccc3c(c2)CCC3)CC1 12500 nM, CCN(CC)C(=O)C1CCN(C(=O)C(C)(C)NC(=O)Nc2ccccc2Cl)CC1 15800 nM, CCOC(=O)C1CCN(C(=O)C(C)(C)NC(=O)Nc2ccc(-c3ccccc3)cc2)CC1 1410 nM, O=C(NC1CCCc2c1cnn2-c1ccc(F)cc1F)c1cccs1 (stereo unspecified) 6.3 nM, O=C(NC1CCCc2c1cnn2CCO)c1ccccn1 (stereo unspecified) 1580 nM, CC(C)(C)OC(=O)NCCOCCOCCOc1ccc(-n2ncc3c2CCCC3NC(=O)c2ccccn2)cc1 (stereo unspecified) 1.8 nM, CCOC(=O)C1CCN(C(=O)C(C)(C)NC(=O)Nc2ccccc2Cl)CC1 705 nM, CC(C)(C)OC(=O)NCCOCCOCCOCCn1ncc2c1CCCC2NC(=O)c1ccccn1 (stereo unspecified) 158 nM, O=C(NC1CCCc2c1cnn2-c1ccc(F)cc1F)c1ccccc1 (stereo unspecified) 25 nM, CCOC(=O)C1CCN(C(=O)C(C)(C)NC(=O)Nc2ccc(C(F)(F)F)cc2Cl)CC1 141 nM, CCOc1ccc(CCNC(=O)c2cc3sccc3n2Cc2cccc(C)c2)cc1OCC 2.2 nM, COc1ccc(-n2ncc3c2CCCC3NC(=O)c2ccccn2)cc1 (stereo unspecified) 1.6 nM, O=C(NC1CCCc2c1cnn2-c1cccc(O)c1)c1ccccn1 (stereo unspecified) 5 nM, CCOC(=O)C1CCN(C(=O)C(C)(C)NC(=O)Nc2ccc(OC)c(Cl)c2)CC1 7910 nM, CCOC(=O)C1CCN(C(=O)C(C)(C)NC(=O)Nc2cccc(OC)c2)CC1 4450 nM, CCOC(=O)C1CCN(C(=O)C(C)(C)NC(=O)Nc2ccc(N(C)C)cc2)CC1 5600 nM, COc1cccc(-n2ncc3c2CCCC3NC(=O)c2ccccn2)c1 (stereo unspecified) 2.5 nM, CCOC(=O)C1CCN(C(=O)C(C)(C)NC(=O)Nc2cccc(-c3csc(C)n3)c2)CC1 25000 nM, CCOC(=O)C1CCN(C(=O)C(C)(C)NC(=O)Nc2ccc3sccc3c2)CC1 12500 nM, CCOC(=O)C1CCN(C(=O)C(C)(C)NC(=O)Nc2ccc(Oc3ccccc3)cc2)CC1 353 nM, CCOC(=O)C1CCN(C(=O)C(C)(C)NC(=O)Nc2cccc(C(=O)OC)c2)CC1 7050 nM

Potency, inactive:
CC(C)(NC(=O)Nc1ccccc1Cl)C(=O)N1CCC(C(=O)O)CC1, CCOC(=O)C1CCN(C(=O)C(C)(C)NC(=O)Nc2ccc(CN3CCOCC3)cc2)CC1
